The list is not random: actives were taken first. Their share in the collection is about 1.4%.
HTT ATP protect: cytoprotection in Huntington HTT-Q103 PC12 cell model. PC12 HTT-Q103 induced, cytoprotection, ATP luminescence, 40 h. Potency, µM (doses to about 56.4 µM), without a hit: cytoprotection (ATP increase), hits mostly activators. 230,000 compounds, 0.14% hits; also: % of control where 0% means no effect; nearly all actives have a fitted effect of over 45% in size
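Compounds were screened for protection of PC12 cells against cell death after tebufenozide induction (100 nM final) of mutant Huntingtin exon 1 (Q103) fused to GFP.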
ERK EGF inh: EGF-driven ERK pathway inhibition; HEK293-V1b, EGF-stimulated phospho-ERK AlphaScreen; Potency, µM (highest dose often 11.5 µM), for the others: at the top dose activity change, negative = inhibition, usual class: inhibitors; 130,000 compounds, 0.41% hits; AID 1454;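 also: plate controls were stimulated vehicle wells for no effect and unstimulated vehicle basal for full effect; nearly all actives have a fitted effect of over 55% in size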
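Compounds are titrated over HEK293-V1b cells kept overnight in 1% FBS. After 30 min at 37C, EGF (25 nM final) triggers ERK phosphorylation for 5 min, measured by AlphaScreen in lysates.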
HTT aggregate: reduces HttQ103-GFP aggregates in PC12 cells; Potency, µM (series often up to 46.1 µM), for the others: at the highest dose activity change, negative = inhibition, most hits filed as inhibitors; PC12 HttQ103-GFP aggregates, Acumen cytometry, 40 h; 220,000 compounds, 1.1% hits; also: % is scaled to controls: 0 for no effect and ±100 for the full control effect; nearly all actives have a fitted effect of over 60% in size
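Using laser scanning cytometry, GFP-positive aggregates were counted after lysis of PC12 cells induced with 100 nM tebufenozide to express HTT exon 1 Q103–GFP. Compounds were tested in titration.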
Starred values were filed as active, the others as inactive; ? = inconclusive; / = no result shown; [ ] = dose if it differs, or a comment. Calls follow the shape of the dose curve; as a rule, active = well fitted curve in the direction sought with a large enough effect; inconclusive = small, poorly fitted or top-dose-only effect, or another doubt; inactive = no such curve, though single readings can be large; an effect the other way counts as inactive or inconclusive. Potency is read from the fitted curve at half-maximal effect.

SMILES	HTT ATP protect	ERK EGF inh	HTT aggregate
CN(CCO)Cc1ncccc1O	6%[10 µM]	/	/
c1csc(C2=Nn3c(nnc3-c3ccncc3)SC2)c1	25µM*	/	/
O=C(OC1Cc2c(O)cc(O)cc2OC1c1cc(O)c(O)c(O)c1)c1cc(O)c(O)c(O)c1 (configuration not stated)	/	13%	/
CCOc1ccc(N(CC(=O)Nc2cccc(Cl)c2)S(=O)(=O)c2c(C)noc2C)cc1	3%	/	22µM*
O=C(COc1ccc(Cl)cc1Cl)NC(=S)Nc1ccc(CN2CCOCC2)cc1	11%[10 µM]	20µM*	9%[9.22 µM]
COc1cc2ncnc(NCc3ccc(C)o3)c2cc1OC	-79%	28µM*	17%[9.22 µM]
C=CC1=C2C=C(C3CC3)N(CCOC)C=C2C(=O)C(C)(OC(=O)c2ccco2)C1=O (configuration not stated)	5%[10 µM]	/	/
COc1cccc2c1CCC1=CC(=O)CC[C@@]12C	/	5%	/
CN(Cc1cnccn1)Cc1nc(Cc2ccccc2Cl)no1	-11%[10 µM]	-16%	-10%[9.22 µM]
CCCCCCN(C(=O)CCCCCN1C(=O)NC(C2CC2)C(C(=O)OCc2ccccc2)=C1C)C(C(=O)NCCCC)c1ccc(OCC(=O)OC)c(C(=O)OC)c1 (configuration not stated)	-2%	-5%	/
COC(=O)c1[nH]c2ccc(C)cc2c1NC(=O)CN1CCN(c2ccc(F)cc2)CC1	1.6µM*	/	-27%
O=C(CSCc1cccc(Br)c1)N=Nc1c(O)[nH]c2ccccc12	-13%	/	-1%
Cc1ccc2cc(CN(Cc3ccc(F)cc3)Cc3nnnn3C3CCCC3)c(=O)[nH]c2c1	-6%[1.9 µM]	/	25µM*
Cc1cc(C)nc(NS(=O)(=O)c2ccc(NC(=O)c3cccs3)cc2)n1	-12%	/	7%
COc1ccc(-c2csc(NC(=O)c3ccccc3NS(=O)(=O)c3ccc(F)c(F)c3)n2)cc1	-66%[10 µM]	-3%	2.5µM*
CCC(=O)OCCNc1cc(Sc2nccn2C)c2nonc2c1[N+](=O)[O-]	-96%[10 µM]	?	7.1µM*
COC(=O)C1=C(C)N(CC2CC2)C(=O)N[C@H]1CCc1ccccc1	1%	-4%	/
COc1ccc(NC(=O)Nc2cccc([N+](=O)[O-])c2)cc1Cl	-3%[10 µM]	?	?
c1cnc2c(c1)ccc1cccnc12	0%[10 µM]	-4%	7.9µM*
CC1(C)Cc2c(c(N3CCOCC3)nc3snc(N)c23)CO1	-10%	/	25µM*
C[C@@H](Oc1ccc(Oc2cnc3ccc(Cl)cc3n2)cc1)C(=O)O	/	6%	/
COc1ccc(NC(=O)CSc2ccc3c4c(cccc24)C(=O)c2ccccc2-3)cc1	-21%	/	?
COc1ccc(N2CC(=O)N(c3ccccc3)C2=S)cc1	0%[10 µM]	5%	-11%
CN(Cc1ccccc1)C(=C(Cl)Cl)/C(=C1/NCCN1C)[N+](=O)[O-]	-14%	1%	-4%
COC(=O)C1(Cc2ccccc2)C=C2C(=C(c3ccccc3)C(=O)C2C)CN1 (configuration not stated)	-81%	3%	/
SMILES	HTT ATP protect	ERK EGF inh	HTT aggregate
COc1cc2ncnc(NCc3ccccc3Cl)c2cc1OC	-31%	1.3µM*	5%[9.22 µM]
Cc1ccc(OCC(O)C(C)NC(C)C)c2c1CCC2 (configuration not stated)	-51%	0%	/
CCCN1CCN(c2ncnc3scc(C4COc5ccccc5O4)c23)CC1 (configuration not stated)	-3%[10 µM]	?	-17%
COC(=O)NC(c1ccccc1)c1c[nH]c2ccccc12 (configuration not stated)	11%	-3%	/
Cc1cc(Nc2ccc(Cl)cc2)nc(NCc2ccccc2)n1	/	8%	?
Cc1ccc(S(=O)(=O)Nc2ccccc2C(=O)Nc2nc(-c3ccc(F)cc3)cs2)cc1	-44%[0.074 µM]	8%	9%
N#Cc1cccc(-n2nnnc2-c2ccccn2)c1	3%[10 µM]	/	11µM*
CNc1nc(-c2ccccn2)nnc1-c1ccccc1	-46%[10 µM]	/	?
COc1ccc(C(=O)N2CCC3(CC2)CN(c2ccccn2)C3)cc1	-45%	-3%	/
N[C@H](Cn1ccc(=O)c(O)c1)C(=O)O	-8%[1.9 µM]	0%	/
CCNC(=S)NNC(=O)c1ccc(OC)cc1	8%[10 µM]	-1%	-5%[9.22 µM]
CN(C)c1ncc2nc(-c3ccc(Cl)cc3)c(=O)n(-c3ccccc3)c2n1	-28%	/	/
Cc1ccc(C(=O)N/N=C/c2ccc(-c3cccc(Cl)c3)o2)cn1	2%[10 µM]	?	4%[9.22 µM]
Cc1csc(=Nc2c(C)n(C)n(-c3ccccc3)c2=O)n1Cc1ccccc1	-11%	/	6%[9.22 µM]
Cc1ccc(CC(Cc2nc3ccccc3[nH]2)c2nc3ccccc3[nH]2)cc1 (configuration not stated)	-14%[1.9 µM]	1%	/
CC(C)C[C@H](NC(=O)C1OC1C(=O)O)C(=O)NCCCCN=C(N)N (some centres not stated)	/	2%	/
O=C(CCc1ccccc1)NNC(=O)c1ccccn1	-80%	-4%	13µM*
O=C1C(NS(=O)(=O)c2cccs2)=C(N2CCOCC2)C(=O)c2ccccc21	6%[10 µM]	?	0%[9.22 µM]
CN(C)NC1=CC(=[N+]2CCCC2)CC(C)(C)C1	-21%	-1%	-17%
O=c1c(-c2ccc(F)c(F)c2)nc2cncnc2n1Cc1ccccc1	-32%	?	/
Clc1ccccc1-c1nnc2sc(-c3ccc4c(c3)OCO4)nn12	24%[1.9 µM]	/	-30%
CC1(C)S[C@@H]2[C@H](NC(=O)[C@@H](N)c3ccccc3)C(=O)N2[C@H]1C(=O)O[C@H]1OC(=O)c2ccccc21	-39%[17.1 µM]	5%[25.7 µM]	1%[20.6 µM]
Cc1cccc(-n2ncc3c(NC(C)C)ncnc32)c1	-41%[10 µM]	/	11µM*
CCCn1c(CNc2ccc(Br)cc2)nc2ccccc21	-13%	/	11µM*
Cn1c(SCC(=O)NNC(=O)Nc2ccccc2)nnc1-c1ccccc1	28%[10 µM]	-8%[57.5 µM]	16%[9.22 µM]
SMILES	HTT ATP protect	ERK EGF inh	HTT aggregate
Cc1ccc(-n2ncc3c(N4CCCC4)ncnc32)c(C)c1	-17%	8%[57.5 µM]	?
CCc1cc[n+](C2=C([O-])c3ccccc3C(=O)/C2=N\S(=O)(=O)c2cccs2)cc1	/	10%	?
Oc1c(C(Nc2ccccn2)c2cccnc2)cc(Cl)c2cccnc12 (configuration not stated)	-59%[10 µM]	4%	7.1µM*
CS(=O)(=O)c1ccc(S(=O)CC(=O)Oc2ccc(Cl)cc2)c([N+](=O)[O-])c1 (configuration not stated)	?	4%	-2%
Cc1ccc(-c2noc(CCC(=O)NC3CCCc4ccccc43)n2)cc1 (configuration not stated)	/	/	3.2µM*
COc1ccc(C2C3(C#N)C(N)=NC(OC)(OC)C23C#N)cc1 (configuration not stated)	-11%	25µM*	-19%
Cc1cc(=O)c2c(O)c3c(O)cc(=O)c4c3c3c(cc(O)c1c23)C(C)(C)C=4O	-253%	-15%	3.2µM*
O=C(Cn1cnc([N+](=O)[O-])n1)N/N=C/c1cc(Cl)ccc1O	-88%	0%	11µM*
O=C(N/N=C1/C[C@@H](O)[C@@H](O)[C@@H]2[C@@H]3C(=O)N(Cc4ccccc4)C(=O)[C@H]3CC[C@H]12)OCc1ccccc1	-9%[10 µM]	/	/
CCNc1ncc2nc(CCc3ccccc3)c(=O)n(C3CC3)c2n1	-43%	/	/
O=C(c1csnn1)N1CCC2(CC1)CN(C(c1ccccc1)c1ccccc1)C2	?	0%	/
CCNc1ncc2nc(-c3cccs3)c(=O)n(Cc3cccs3)c2n1	-40%	/	/
C/C(=N\Nc1nc(C)cc(C)n1)c1ccc(N2CCOCC2)cc1	3%[10 µM]	-3%	11µM*
COc1ccc(/C=C/C(=O)c2ccc(O)cc2O)cc1	/	11%	/

Screening results from PubChem BioAssay.
